High-throughput results deposited in PubChem BioAssay by several laboratories.
Sampled rows, rich in hits. Any-hit rate of the full collection: about 6.7%.
Anthrax LF prot – Bacillus anthracis LF protease inhibitors, primary screen, biochemical, multiplex microsphere, MLPCN library; inhibition, % at 10 µM; 360,000 compounds, 0.12% hits; multiplex microsphere protease cleavage assay; Lethal factor (Bacillus anthracis), P15917; note: plate controls were buffer without enzyme for full effect and enzyme alone for no effect
Target sequence (P15917 whole entry, looked up): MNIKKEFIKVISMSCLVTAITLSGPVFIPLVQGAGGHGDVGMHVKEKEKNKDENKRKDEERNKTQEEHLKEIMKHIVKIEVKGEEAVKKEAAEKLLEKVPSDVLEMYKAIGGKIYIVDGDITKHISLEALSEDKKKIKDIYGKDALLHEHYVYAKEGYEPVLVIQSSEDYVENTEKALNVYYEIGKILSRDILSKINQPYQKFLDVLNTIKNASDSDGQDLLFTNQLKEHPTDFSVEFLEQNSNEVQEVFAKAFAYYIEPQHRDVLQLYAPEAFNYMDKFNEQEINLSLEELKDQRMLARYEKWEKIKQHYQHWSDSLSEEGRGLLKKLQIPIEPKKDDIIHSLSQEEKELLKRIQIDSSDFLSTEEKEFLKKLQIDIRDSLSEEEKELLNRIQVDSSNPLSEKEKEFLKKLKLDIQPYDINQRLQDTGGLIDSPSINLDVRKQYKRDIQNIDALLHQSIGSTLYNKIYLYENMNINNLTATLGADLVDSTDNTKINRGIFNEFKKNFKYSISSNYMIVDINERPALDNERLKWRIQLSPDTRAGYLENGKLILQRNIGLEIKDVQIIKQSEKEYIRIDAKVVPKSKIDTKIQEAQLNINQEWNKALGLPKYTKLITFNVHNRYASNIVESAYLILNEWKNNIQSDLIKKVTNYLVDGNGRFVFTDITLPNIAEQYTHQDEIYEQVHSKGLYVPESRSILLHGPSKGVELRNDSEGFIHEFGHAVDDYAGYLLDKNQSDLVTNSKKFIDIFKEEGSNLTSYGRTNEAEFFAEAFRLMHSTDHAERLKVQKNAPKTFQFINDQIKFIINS
Bead autofluor – counter-screen for toxin protease inhibitors: compound fluorescence | compound autofluorescence counterscreen, microsphere flow cytometry; stronger effect = higher value | fluorescence intensity (test concentration not listed) | 360,000 compounds, 3.1% hits | AID 624483; in the data active = fluorescence intensity above about 16000; inconclusive = no clear call, values can overlap the other calls
GDH-TPI counter – GDH-TPI coupling enzyme inhibitors, primary screen, artefact control for M. tuberculosis FBA inhibitor project, biochemical, absorbance, full deck. GDH-TPI coupled enzyme counterscreen, NADH absorbance. inhibition, % at 4.8 µM. 360,000 compounds, 1.2% hits; in the data active = inhibition above about 30%;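 note: 0% = DMSO wells and 100% = wells lacking the enzyme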
Mtb FBA inh – Mtb FBA enzyme inhibitors, primary screen, biochemical, fluorescence, strain H37Rv | Fructose-bisphosphate aldolase (Mycobacterium tuberculosis (strain ATCC 25618 / H37Rv)), … | purified M. tuberculosis FBA, fluorescence read-out | inhibition, % at 1 µM | 360,000 compounds, 2.3% hits | AID 588726, 2011; in the data active = inhibition above about 27%;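 note: 0% = vehicle and 100% = reference inhibitor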
BoNT-F LC inh – BoNT/F light chain protease inhibitors, primary screen, biochemical, flow cytometry, MLPCN library | inhibition, % at 10 µM | 360,000 compounds, 0.22% hits | AID 588497, 2011 | Botulinum neurotoxin type F light chain protease (Clostridium botulinum) | Multiplex microsphere protease cleavage assay; in the data active = inhibition above about 35%, passing the limit was not always enough; inconclusive = no clear call, values can overlap the other calls; note: plate controls were buffer without enzyme for full effect and enzyme alone for no effect
BoNT A protease – BoNT/A light chain protease inhibitors, primary screen, biochemical, flow cytometry, MLPCN library | multiplex microsphere protease substrate cleavage | inhibition, % at 10 µM | 360,000 compounds, 0.17% hits | AID 588499, 2011; note: plate controls were buffer without enzyme for full effect and enzyme alone for no effect
* hit, by the source's call; ? = inconclusive; . = not tested or not shown; + = active, no number. Cut-off read from the data, not from the text of the source, unless noted: active = inhibition above about 30%; inconclusive = no clear call, values can overlap the other calls; inactive = below that.

SMILES	Anthrax LF prot	Bead autofluor	GDH-TPI counter	Mtb FBA inh	BoNT-F LC inh	BoNT A protease
Cc1ccc2[nH]c3c(=O)n(CCCN4CCN(C)CC4)cnc3c2c1	0	23434*	16	17	-6	-3
Cc1nn(CC(O)c2ccccc2)c(C)c1Br (stereo not drawn)	0	21421*	-13	-1	0	-2
COc1cccc(/C(O)=C2\C(=O)C(=O)N(c3ccccn3)C2c2cccc(OC)c2OC)c1 (stereo not drawn)	0	21089*	41*	-5	1	1
COC(=O)C1C(c2ccccc2)C(C(=O)OCc2ccco2)C1c1ccccc1 (stereo not drawn)	-7	20681*	1	-1	7	6
CC(C)c1ccccc1-n1c(SCC(=O)c2ccc3c(c2)NC(=O)CO3)nc2ccccc2c1=O	-6	3379	13	122*	-6	0
COc1ccc(-c2sc3ccccc3c2C#CCO)cc1	4	3649	8	17	-2	0
N#Cc1c(-c2ccccc2)cc(-c2ccccc2)[nH]c1=O	2	3656	12	12	-16	-2
COc1ccc(-c2noc(-c3ccc(Br)o3)n2)cc1	13	3565	12	0	?	?
Cc1cccc(C)c1NC(=O)CN(C)C(=O)CCC(=O)N1CCOCC1	-3	3763	-9	-2	0	0
COc1ccc(-c2ccc3c(c2)CNCc2cnnn2-3)cc1	-4	5477	.	115*	-12	0
CCOc1ccc(OCC)c(NC(=O)c2ccc(CNc3c(N4CCCC4)c(=O)c3=O)cc2)c1	-12	5397	2	1	-1	0
CN(Cc1ccccc1)C(=O)CN1C(=O)C2C3C=CC(C3)C2C1=O (stereo not drawn)	-2	21276*	-11	0	-5	-4
CCCCN(CCCNC(=O)c1c(C)cc(=O)oc1C)c1ccccc1	-3	22469*	5	-1	0	-1
O=C(CSc1nnc(Cn2c(=O)sc3ccccc32)n1CCc1ccccc1)N1CCOCC1	0	16901*	0	1	2	-1
O=C(Nc1ccc(-c2nc3cc(Cl)ccc3c(=O)o2)cc1)c1ccco1	-2	7625	5	0	3	2
CCOc1ccc(NC(=O)/C(C#N)=C\c2ccc(N3CCCC3)c(C)c2)cc1	-6	4541	4	-5	-2	1
C(=N\C(/N=C/c1ccco1)c1ccco1)/c1ccco1	-2	4472	4	9	-2	0
Cc1cc(NC(=O)CSc2nnc3ccccn23)no1	-4	17051*	-8	0	15	-5
COCCCN1C(=O)C2C(C(=O)Nc3cc(C)cc(C)c3)C3C=CC2(O3)C1C(=O)NC1CCCCC1 (stereo not drawn)	2	4215	4	-7	0	0
CCOCCCNS(=O)(=O)c1ccc(NC(=O)CN2C(=O)c3ccccc3C2=O)cc1	-9	4829	-4	1	-10	0
Cc1ccc(C(=O)N/N=C\c2sccc2C)cn1	-2	2036	17	0	-1	1
CCOC(=O)c1cc2ccc3ccccc3c2oc1=O	-17	4010	8	+	?	-4
Clc1cccc(N=NN2CCOCC2)c1Cl	4	4573	14	-2	-4	0
Cc1c(C)c2cc(Cl)c(O)c(CN(C)C)c2oc1=O	-6	5660	15	+	4	0
O=c1cc(-c2ccccc2)c2c([nH]1)CCCC2	-8	19679*	1	6	7	5
SMILES	Anthrax LF prot	Bead autofluor	GDH-TPI counter	Mtb FBA inh	BoNT-F LC inh	BoNT A protease
O=C(COc1ccccc1O)NCCN1CCOCC1	-3	3342	4	1	-26	-2
COc1ccc(CNc2ncc(-c3ccccc3)n2C)cc1	2	3144	17	1	?	1
O=C(Nc1ccc(Br)cc1)N1CCCCCCC1	-4	2557	10	1	-3	-1
Nc1c(S(=O)(=O)c2cccs2)c2nc3ccccc3nc2n1CC1CCCO1 (stereo not drawn)	1	22380*	23	170*	4	3
CC(C)n1c(SCC(=O)Nc2ccccc2N2CCOCC2)nc2c1c(=O)n(C)c(=O)n2C	6	2915	2	0	?	1
CSc1ccc(Cl)c(C(=O)NCC(C)C)c1	-1	5846	5	2	9	0
O=C(Nc1cccc(-c2csc(Nc3ccc(Cl)cc3)n2)c1)c1cc([N+](=O)[O-])cc(C(F)(F)F)c1	-2	3290	41*	-1	7	0
N#Cc1c(NC(=O)c2ccc(-c3ccccc3[N+](=O)[O-])o2)sc2c1CCCC2	-6	3604	32*	-10	9	-1
COc1ccc(OCC(=O)Nc2cccc(-c3nc4ccccc4[nH]3)c2)cc1	-3	24148*	4	2	-3	?
COCCn1c(=O)c2ccccc2c2ccccc2c1=O	-2	2030	10	0	-4	-1
Cc1nn(CC(=O)Nc2ccc3c(c2)nc(CCN2CCCCC2)n3C)c(=O)c2ccccc12	-1	20530*	-4	10	-1	-1
O=C(CCCn1c(=S)[nH]c2ccccc2c1=O)NC1CCCC1	0	16938*	25	-3	-5	-2
O=C(C[n+]1ccccc1)c1ccc(Cl)cc1	7	3748	5	-2	7	-1
Cc1ccc(C(=O)NCc2ccccn2)c(Cl)c1	-3	3688	-3	-5	-1	0
c1ccc(-c2csc(-n3cnnn3)n2)cc1	0	21991*	11	8	5	2
COc1ccc(C(=O)OCC(=O)c2cc(OC)ccc2OC)c(OC)c1	1	2846	-8	1	-7	0
O=c1cc(-c2ccc(O)cc2)oc2ccc(O)cc12	.	.	37*	4	.	.
Cc1ccc(/C=C/C(=O)Nc2nnc(C)s2)o1	-4	2369	32*	2	8	1
CC(=O)Nc1cc(-c2ccc(F)cc2)[nH]n1	0	3987	6	-3	0	0
O=C(NC1CCCCC1)c1ccc(S(=O)(=O)NCc2ccco2)cc1	-6	21532*	-11	-1	7	2
O=NN(CC(=O)NN=CC=Cc1ccccc1)CC(=O)NN=CC=Cc1ccccc1	-7	5928	.	3	-2	0
COc1ccc(C(=O)CC(=O)Nc2ccc([N+](=O)[O-])cc2)cc1	9	3498	19	-3	-19	-1
